# Test results taken from the supplement of paper PMC7530171.
# Where a name gives a salt, the structure may show the parent alone. ± gives the standard deviation.
# Tested on: THP-1
# Assay: THP-1 cell loss relative to DMSO control; higher = more host cell loss (toxicity); extreme values may be limits of the assay
# Settings: 10 µM; 4 days; infection: M. tuberculosis H37Rv
# Method: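 OICR kinase inhibitor library screened in duplicate at 10 uM against M. tuberculosis-infected THP-1 macrophages, 4 days at 37 C. THP-1 cell loss (cytotoxicity or loss of adherence) was quantified from Hoechst-stained nuclei counts by high-content imaging and normalised to the 1% DMSO control; 100 = complete loss of host cells.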
row,Structure (SMILES),THP-1 cell loss
1,O=C(O)c1ccc(-c2c[nH]c3ncc(-c4ccccc4)cc23)cc1C1CCCC1,9.42 ± 6.5%
2,Cc1c[nH]c(/C=C2\C(=O)Nc3ccccc32)c1CCC(=O)O,10.8 ± 15%
3,Cc1ccc(-n2nc(C(C)(C)C)cc2NC(=O)Nc2ccc(OCCN3CCOCC3)c3ccccc23)cc1,50 ± 71%
4,Cc1ccc2nc(NCCN)c3ncc(C)n3c2c1,100%
5,CC(C)c1cc(/C=C(\C#N)C(=O)NCCCc2ccccc2)cc(C(C)C)c1O [Tyrphostin SU 1498],30.1 ± 12%
6,O=C1c2ccc(O)c(O)c2C(=O)c2c(O)ccc(O)c21 [Quinalizarin],4.66 ± 6.6%
7,NC(=O)c1ccc(-c2nc(-c3ccc4c(c3)OCCO4)c(-c3ccccn3)[nH]2)cc1,43.2 ± 50%
8,CNc1nccc(-c2cccnc2Oc2cc(C(=O)Nc3cccc(C(F)(F)F)c3)ccc2C)n1,100%
9,C/C(=N\N=C(N)N)c1ccc(NC(=O)Nc2ccc(/C(C)=N/N=C(N)N)cc2)cc1,3.54 ± 5%
10,O=C(C=Cc1ccccc1)NC(NC(=S)Nc1ccc(Cl)cc1)C(Cl)(Cl)Cl (stereo not given),63.6 ± 52%
11,COc1ccc(Cl)cc1NC(=O)Nc1cc(C)nc2ccccc12,9.3 ± 13%
12,NC(=O)c1ccc(N(C(N)=O)c2c(F)cccc2F)nc1-c1ccc(F)cc1F,10.1 ± 4.9%
13,CSc1cccc(Nc2ncc3cc(-c4c(Cl)cccc4Cl)c(=O)n(C)c3n2)c1,100%
14,CC[C@@H]1C(=O)N(C)c2cnc(Nc3ccc(C(=O)N[C@H]4CC[C@H](N5CCN(CC6CC6)CC5)CC4)cc3OC)nc2N1C(C)C,100%
15,Cc1ccc([N+](=O)[O-])cc1S(=O)(=O)N(C)/N=C/c1cnc2ccc(Br)cn12 [PIK-75 hydrochloride],100%
16,COc1cccc(-c2cc(=O)c3ccccc3o2)c1N,26.7 ± 35%
17,N#C/C(=C\c1ccc(O)c(O)c1)C(=O)NCc1ccccc1,0.71 ± 1%
18,NC(=O)c1sc2c([N+](=O)[O-])cc(C(F)(F)F)cc2[n+]1[O-] [Cyclapolin 9],35.6 ± 12%
19,Nc1cc(C(F)(F)F)c(-c2cc(N3CCOCC3)nc(N3CCOCC3)n2)cn1,73.3 ± 38%
20,CC(=O)Nc1ccc([C@H](C)C(=O)Nc2ncc(C(C)C)s2)cc1,100%

row,Structure (SMILES),THP-1 cell loss
1,O=C(Nc1cccc(Cl)c1)Nc1ncc(CCNc2ncnc3ccsc23)s1,80.2 ± 4.3%
2,COc1cc(OC2CCN(C)CC2)ccc1Nc1ncc2c(n1)n(C1CCCC1)c(=O)n2C,87.6 ± 18%
3,Cn1cc(C2=C(c3ccc(Cl)cc3Cl)C(=O)NC2=O)c2ccccc21,15.5 ± 22%
4,CCCOc1ccc(/C=C2/SC(=O)NC2=O)cc1 [PIM1/2 Kinase Inhibitor VI],4.36 ± 6.2%
5,CN(C)C[C@@H]1CCn2cc(c3ccccc32)C2=C(C(=O)NC2=O)c2cn(c3ccccc23)CCO1,100%
6,CO[C@@H](C(=O)N1Cc2[nH]nc(NC(=O)c3ccc(N4CCN(C)CC4)cc3)c2C1)c1ccccc1,19.1 ± 3.7%
7,CCN(CCCOc1ccc2c(Nc3cc(CC(=O)Nc4cccc(F)c4)[nH]n3)ncnc2c1)CCOP(=O)(O)O,7.93 ± 5.5%
8,COc1cc(SC)ccc1C(=O)N1CCC(Cc2ccccc2)CC1,0.379 ± 0.54%
9,FC(F)(F)c1ccc(/C=C/c2nc(COc3ccc(CCCCn4ccnn4)cc3)co2)cc1 [Mubritinib],51 ± 24%
10,CN(C)CCOc1ccc(-c2nc(-c3ccncc3)c(-c3ccc4c(c3)CC/C4=N\O)[nH]2)cc1,72.3 ± 11%
11,CCN(CC)CCNC(=O)c1c(C)[nH]c(/C=C2\C(=O)Nc3ccc(F)cc32)c1C [Sunitinib Malate],53.7 ± 18%
12,S=C(NCc1ccc2c(c1)OCO2)N1CCN(c2ncnc3c2oc2ccccc23)CC1,20.7 ± 25%
13,Oc1ccc(-c2nc(-c3ccc(F)cc3)c(-c3ccncc3)[nH]2)cc1,8.45 ± 0.56%
14,COc1cc(Oc2ccnc3cc(OC)c(OC)cc23)ccc1NC(=O)NC(C)c1nccs1 (racemic),10.7 ± 4.6%
15,Cc1nc(N)sc1-c1ccnc(Nc2ccc(N3CCOCC3)cc2)n1,74.97 ± 0.66%
16,CNC(=O)c1cc(Oc2ccc(NC(=O)Nc3ccc(Cl)c(C(F)(F)F)c3)cc2)ccn1 [Sorafenib],100%
17,Nc1ncnc2c1c(-c1cccc(OCc3ccccc3)c1)cn2C1CC(CN2CCC2)C1 (stereo not given),18.9 ± 6%
18,OCCC#Cc1nc(-c2ccc(F)cc2)c(-c2ccncc2)n1CCCc1ccccc1,66.42 ± 0.12%
19,COc1cc2ncnc(Nc3ccc(Cl)cc3F)c2cc1OC,0.676 ± 0.63%
20,COc1cc2ncnc(-n3nc(-c4ccccn4)nc3N)c2cc1OC,67 ± 15%
